Measured values from PubChem BioAssay (NCI).
The panel holds about 83,000 compounds, 20% with a hit somewhere; the sample as a whole holds those more often.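 How to read the values: 0–100, growth inhibition (40 = 60% inhibited); 0, no net growth; -100 to 0, cell death (-40 = 40% of starting cells died; -100 = all dead).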 The source made the active and inactive calls. The calls were made as follows: active = growth percent below 10; inactive = the rest.

Legend:
Experiment in all cases: NCI-60 one-dose screen, 48 h (100 = growth as untreated, 0 = no growth, -100 = all killed)
Conditions in all cases: 10 µM
NCI-H23 lung = test system: NCI-H23 lung
NCI-H226 lung = test system: NCI-H226 lung
NCI-H322M lung = test system: NCI-H322M lung
HOP-62 NSCLC = test system: HOP-62 NSCLC
NCI-H460 lung = test system: NCI-H460 lung
HOP-92 NSCLC = test system: HOP-92 NSCLC
NCI-H522 lung = test system: NCI-H522 lung
A549/ATCC NSCLC = test system: A549/ATCC NSCLC
786-0 renal = test system: 786-0 renal
COLO 205 colon = test system: COLO 205 colon

Measured: growth

COC1=CC(=O)c2nc(Cl)ccc2C1=O
inactive: NCI-H226 lung 26.6% | NCI-H322M lung 106% | HOP-62 NSCLC 89.4% | NCI-H460 lung 115% | A549/ATCC NSCLC 98.3% | 786-0 renal 72.4% | COLO 205 colon 102%
active: NCI-H23 lung -15.2% | HOP-92 NSCLC -18.4% | NCI-H522 lung -51.2%

COC(=O)/C=C1\Sc2cc(F)ccc2NC1=O
inactive: NCI-H23 lung 95.7% | NCI-H226 lung 101% | NCI-H322M lung 100% | HOP-62 NSCLC 96.5% | NCI-H460 lung 112% | HOP-92 NSCLC 82.4% | NCI-H522 lung 107% | A549/ATCC NSCLC 95.7% | 786-0 renal 94.3%

COc1ccc(-c2cc(-c3cc(-c4ccc(OC)cc4)nc(N)n3)nc(N)n2)cc1
inactive: NCI-H23 lung 102% | NCI-H226 lung 99.4% | NCI-H322M lung 94.3% | HOP-62 NSCLC 94.7% | NCI-H460 lung 99.5% | HOP-92 NSCLC 105% | NCI-H522 lung 100% | A549/ATCC NSCLC 97.8% | 786-0 renal 103% | COLO 205 colon 107%

CC1(C)N=C(N)N=C(N)N1c1ccc(Cl)cc1
inactive: NCI-H23 lung 37.2% | NCI-H226 lung 76.1% | NCI-H322M lung 59.2% | HOP-62 NSCLC 36.9% | NCI-H460 lung 18.3% | HOP-92 NSCLC 132% | NCI-H522 lung 46.6% | A549/ATCC NSCLC 27.4% | 786-0 renal 17.7%

CSc1[nH]c(=O)ncc1F
inactive: NCI-H23 lung 101% | NCI-H226 lung 99.7% | NCI-H322M lung 97.8% | HOP-62 NSCLC 109% | NCI-H460 lung 106% | HOP-92 NSCLC 116% | NCI-H522 lung 100% | A549/ATCC NSCLC 93.3% | 786-0 renal 104% | COLO 205 colon 110%

O=[N+]([O-])c1ccc(/C=C/C=C/c2ccccc2)c(Cl)c1
inactive: NCI-H23 lung 89.8% | NCI-H226 lung 102% | NCI-H322M lung 96.4% | HOP-62 NSCLC 105% | NCI-H460 lung 84.5% | HOP-92 NSCLC 84.4% | NCI-H522 lung 80.9% | A549/ATCC NSCLC 89.8% | 786-0 renal 95.6% | COLO 205 colon 119%

[O-][N+](=Nc1cccc(Cl)c1)c1cccc(Cl)c1
inactive: NCI-H23 lung 94.5% | NCI-H226 lung 114% | NCI-H322M lung 95.9% | HOP-62 NSCLC 107% | NCI-H460 lung 99% | HOP-92 NSCLC 94.1% | NCI-H522 lung 148% | A549/ATCC NSCLC 95.1% | 786-0 renal 109% | COLO 205 colon 116%

COC(=O)c1[nH]c(=O)c(C#N)c(C(=O)OC)c1C(=O)c1ccccc1
inactive: NCI-H23 lung 95.4% | NCI-H226 lung 97.7% | NCI-H322M lung 101% | HOP-62 NSCLC 94.2% | NCI-H460 lung 102% | HOP-92 NSCLC 101% | NCI-H522 lung 99.7% | A549/ATCC NSCLC 93.7% | 786-0 renal 100% | COLO 205 colon 123%

CN(C)c1ccc2oc(=O)c3ccccc3c2c1
inactive: NCI-H23 lung 98.3% | NCI-H226 lung 81.3% | NCI-H322M lung 94.8% | HOP-62 NSCLC 78% | NCI-H460 lung 97.3% | HOP-92 NSCLC 68.3% | NCI-H522 lung 97.1% | A549/ATCC NSCLC 105% | 786-0 renal 79.5% | COLO 205 colon 119%

S=C(Nc1ccccc1)N1CCCCC1
inactive: NCI-H23 lung 99.9% | NCI-H226 lung 89.6% | NCI-H322M lung 99% | HOP-62 NSCLC 90.9% | NCI-H460 lung 110% | HOP-92 NSCLC 93.3% | NCI-H522 lung 94.9% | A549/ATCC NSCLC 99.2% | 786-0 renal 102%

CC(=O)N(C)c1ccc([N+](=O)[O-])cc1
inactive: NCI-H23 lung 101% | NCI-H226 lung 105% | NCI-H322M lung 114% | HOP-62 NSCLC 111% | NCI-H460 lung 117% | HOP-92 NSCLC 94.5% | NCI-H522 lung 106% | A549/ATCC NSCLC 106% | 786-0 renal 105% | COLO 205 colon 114%

CC(=O)Cc1cc(-c2cc(CC(C)=O)[nH]n2)n[nH]1
inactive: NCI-H23 lung 102% | NCI-H226 lung 99.3% | NCI-H322M lung 96.2% | HOP-62 NSCLC 95.1% | NCI-H460 lung 105% | HOP-92 NSCLC 104% | NCI-H522 lung 95.8% | A549/ATCC NSCLC 102% | 786-0 renal 103% | COLO 205 colon 110%

Nc1nc2c(c(-c3nc(N)nc4c3CCc3ccccc3-4)n1)CCc1ccccc1-2
inactive: NCI-H23 lung 97.4% | NCI-H226 lung 89.9% | NCI-H322M lung 115% | HOP-62 NSCLC 91.4% | NCI-H460 lung 117% | HOP-92 NSCLC 95.1% | NCI-H522 lung 99.1% | A549/ATCC NSCLC 106% | 786-0 renal 110% | COLO 205 colon 116%

CCCNC(=O)c1ccc(S(N)(=O)=O)cc1
inactive: NCI-H23 lung 118% | NCI-H226 lung 108% | NCI-H322M lung 121% | HOP-62 NSCLC 82.8% | NCI-H460 lung 108% | HOP-92 NSCLC 88.9% | NCI-H522 lung 115% | A549/ATCC NSCLC 112% | 786-0 renal 75.4% | COLO 205 colon 132%

NC(=S)NN=C1CCCC1
inactive: NCI-H23 lung 83.2% | NCI-H226 lung 95.6% | NCI-H322M lung 91.7% | HOP-62 NSCLC 95% | NCI-H460 lung 104% | HOP-92 NSCLC 82.1% | NCI-H522 lung 99.8% | A549/ATCC NSCLC 81.1% | 786-0 renal 106% | COLO 205 colon 101%
